# Laboratory results from publication PMC11062922 (Nature Chemical Biology, 2023).
# Like-named read-outs stand apart in the source and are kept apart here.
# What was measured:
# ABL1 = tested on: ABL1; parameters: species or system human, MV4-11 + K-562 + COLO205 + SK-N-BE2 + OVCAR-8; conditions: read-out: apparent Kd, n = 1
# FYN = tested on: FYN; parameters: species or system human, MV4-11 + K-562 + COLO205 + SK-N-BE2 + OVCAR-8; conditions: read-out: apparent Kd; compound concentrations: 100 nM and 1000 nM (sheet 'Samples'), CATDS: 4.4213624367354799E-2; n = 1
# GAK = tested on: GAK; parameters: species or system human, MV4-11 + K-562 + COLO205 + SK-N-BE2 + OVCAR-8; conditions: read-out: apparent Kd, n = 1
# HCK = tested on: HCK; parameters: species or system human, MV4-11 + K-562 + COLO205 + SK-N-BE2 + OVCAR-8; conditions: read-out: apparent Kd, compound concentrations: 100 nM and 1000 nM (sheet 'Samples'), n = 1
# LCK = tested on: LCK; parameters: species or system human, MV4-11 + K-562 + COLO205 + SK-N-BE2 + OVCAR-8; conditions: read-out: apparent Kd, compound concentrations: 100 nM and 1000 nM (sheet 'Samples'), n = 1
# PTK6 = tested on: PTK6; parameters: species or system human, MV4-11 + K-562 + COLO205 + SK-N-BE2 + OVCAR-8; conditions: read-out: apparent Kd, compound concentrations: 100 nM and 1000 nM (sheet 'Samples'), n = 1
# RIPK2 = tested on: RIPK2; parameters: species or system human, MV4-11 + K-562 + COLO205 + SK-N-BE2 + OVCAR-8; conditions: read-out: apparent Kd, n = 1
# RIPK3 = tested on: RIPK3; parameters: species or system human, MV4-11 + K-562 + COLO205 + SK-N-BE2 + OVCAR-8; conditions: read-out: apparent Kd, compound concentrations: 100 nM and 1000 nM (sheet 'Samples'), n = 1
# YES1 = tested on: YES1; parameters: species or system human, MV4-11 + K-562 + COLO205 + SK-N-BE2 + OVCAR-8; conditions: read-out: apparent Kd, compound concentrations: 100 nM and 1000 nM (sheet 'Samples'), n = 1
# ABL2 = tested on: ABL2; parameters: species or system human, MV4-11 + K-562 + COLO205 + SK-N-BE2 + OVCAR-8; conditions: read-out: apparent Kd, n = 1
# BCR = tested on: BCR; parameters: species or system human, MV4-11 + K-562 + COLO205 + SK-N-BE2 + OVCAR-8; conditions: read-out: apparent Kd, n = 1
# CLK1 = tested on: CLK1; parameters: species or system human, MV4-11 + K-562 + COLO205 + SK-N-BE2 + OVCAR-8; conditions: read-out: apparent Kd; compound concentrations:100 nM and 1000 nM (sheet 'Samples'); n = 1
# CLK4 = tested on: CLK4; parameters: species or system human, MV4-11 + K-562 + COLO205 + SK-N-BE2 + OVCAR-8; conditions: read-out: apparent Kd; compound concentrations:100 nM and 1000 nM (sheet 'Samples'); n = 1
# TNK1 = tested on: TNK1; parameters: species or system human, MV4-11 + K-562 + COLO205 + SK-N-BE2 + OVCAR-8; conditions: read-out: apparent Kd, n = 1
# CSNK2A1;CSNK2A3 = tested on: CSNK2A1;CSNK2A3; parameters: species or system human, MV4-11 + K-562 + COLO205 + SK-N-BE2 + OVCAR-8; conditions: read-out: apparent Kd; compound concentrations:100 nM and 1000 nM (sheet 'Samples'); n = 1
# CSNK2A2 = tested on: CSNK2A2; parameters: species or system human, MV4-11 + K-562 + COLO205 + SK-N-BE2 + OVCAR-8; conditions: read-out: apparent Kd; compound concentrations:100 nM and 1000 nM (sheet 'Samples'); n = 1
# RET = tested on: RET; parameters: species or system human, MV4-11 + K-562 + COLO205 + SK-N-BE2 + OVCAR-8; conditions: read-out: apparent Kd, compound concentrations: 100 nM and 1000 nM (sheet 'Samples'), n = 1
# Q6ZSR9 = Q6ZSR9 (human, UniProt Q6ZSR9); parameters: species or system MV4-11 + K-562 + COLO205 + SK-N-BE2 + OVCAR-8; conditions: read-out: apparent Kd; compound concentrations:100 nM and 1000 nM (sheet 'Samples'); n = 1
# [1] = compound concentrations:100 nM and 1000 nM (sheet 'Samples')
# Q6ZSR9, sequence (Q6ZSR9 whole entry, looked up): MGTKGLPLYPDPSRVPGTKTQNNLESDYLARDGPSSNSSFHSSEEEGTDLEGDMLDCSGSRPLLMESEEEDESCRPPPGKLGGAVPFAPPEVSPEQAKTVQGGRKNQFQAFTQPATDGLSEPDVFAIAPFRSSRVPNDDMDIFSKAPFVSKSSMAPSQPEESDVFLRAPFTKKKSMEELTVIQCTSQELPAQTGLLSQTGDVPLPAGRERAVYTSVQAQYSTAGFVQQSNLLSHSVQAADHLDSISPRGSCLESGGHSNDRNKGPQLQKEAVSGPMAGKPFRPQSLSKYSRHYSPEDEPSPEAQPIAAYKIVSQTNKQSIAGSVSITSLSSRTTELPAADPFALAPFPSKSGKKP
compound,measurement,setting,value
c1ccc(Oc2ccc(Nc3ccnc4cc(-c5ccc(CN6CCCCC6)o5)ccc34)cc2)nc1 [GW567143X],potency estimated from few doses,"ABL1; compound concentrations: 100 nM and 1000 nM (sheet 'Samples'), CATDS: 4.7219356438219597E-2",634 nM
same,potency estimated from few doses,FYN,771 nM
same,potency estimated from few doses,"GAK; compound concentrations: 100 nM and 1000 nM (sheet 'Samples'), CATDS: 4.2163459383367997E-2",895 nM
same,potency estimated from few doses,HCK; CATDS: 0.14005546575241301,68.8 nM
same,potency estimated from few doses,LCK; CATDS: 5.0953813421882002E-2,515 nM
same,potency estimated from few doses,PTK6; CATDS: 0.13556199485993101,72.4 nM
same,potency estimated from few doses,"RIPK2; compound concentrations: 100 nM and 1000 nM (sheet 'Samples'), CATDS: 0.12946024003761",77.9 nM
same,potency estimated from few doses,RIPK3; CATDS: 4.1439147975506997E-2,948 nM
same,potency estimated from few doses,YES1; CATDS: 5.50755734526098E-2,421 nM
CC(=O)c1c(-c2ccncc2)[nH]c(-c2ccncc2)c1C [GW493036X],potency estimated from few doses,ABL2; [1],482 nM
same,potency estimated from few doses,BCR; [1],277 nM
same,potency estimated from few doses,CLK1,10.9 nM
same,potency estimated from few doses,CLK4,1.62 nM
same,potency estimated from few doses,RIPK2; [1],1000 nM
Nc1ncc(-c2cn[nH]c2)c2scc(-c3ccc4c(c3)CCN4C(=O)Cc3ccccc3)c12 [GSK2593067A],potency estimated from few doses,"ABL1; compound concentrations: 100 nM and 1000 nM (sheet 'Samples'), CATDS: 6.1234065339549101E-2",1560 nM
same,potency estimated from few doses,LCK; CATDS: 7.5344179504310702E-2,841 nM
same,potency estimated from few doses,"RIPK2; compound concentrations: 100 nM and 1000 nM (sheet 'Samples'), CATDS: 7.5110526663463406E-2",848 nM
CC(=O)N1CCN(c2ccc(Nc3nccc(-c4sc(C(C)C)nc4-c4cccc(NS(=O)(=O)c5ccccc5)c4)n3)cn2)CC1 [GSK1645872A],potency estimated from few doses,"ABL1; compound concentrations: 100 nM and 1000 nM (sheet 'Samples'), CATDS: 2.9890665121479899E-2",746 nM
same,potency estimated from few doses,"ABL2; compound concentrations: 100 nM and 1000 nM (sheet 'Samples'), CATDS: 6.8030281480511795E-2",166 nM
same,potency estimated from few doses,"BCR; compound concentrations: 100 nM and 1000 nM (sheet 'Samples'), CATDS: 2.6881466096611999E-2",991 nM
same,potency estimated from few doses,"GAK; compound concentrations: 100 nM and 1000 nM (sheet 'Samples'), CATDS: 3.3630312969228401E-2",566 nM
same,potency estimated from few doses,LCK; CATDS: 2.6338913401390801E-2,1050 nM
same,potency estimated from few doses,"RIPK2; compound concentrations: 100 nM and 1000 nM (sheet 'Samples'), CATDS: 3.4620572917050799E-2",532 nM
same,potency estimated from few doses,RIPK3; CATDS: 4.0939196436341502E-2,381 nM
same,potency estimated from few doses,"TNK1; compound concentrations: 100 nM and 1000 nM (sheet 'Samples'), CATDS: 4.1915160463804002E-2",364 nM
same,potency estimated from few doses,YES1; CATDS: 4.4721674656853803E-2,324 nM
COc1cccc(-c2c[nH]c3c(N/N=C/c4ccncc4)ncnc23)c1 [GW814408X],potency estimated from few doses,ABL1; [1],1980 nM
same,potency estimated from few doses,BCR; [1],1150 nM
same,potency estimated from few doses,CSNK2A1;CSNK2A3,920 nM
same,potency estimated from few doses,CSNK2A2,237 nM
CN1CCN(Cc2cccc(-c3ccc4c(Nc5ccc(Oc6ccccc6)cc5)ccnc4c3)c2)CC1 [GW578342X],potency estimated from few doses,"ABL1; compound concentrations: 100 nM and 1000 nM (sheet 'Samples'), CATDS: 7.7551536280391298E-2",1560 nM
same,potency estimated from few doses,HCK; CATDS: 0.21487500019283201,115 nM
same,potency estimated from few doses,LCK; CATDS: 8.3289760013849606E-2,1190 nM
same,potency estimated from few doses,PTK6; CATDS: 7.71683723921405E-2,1600 nM
same,potency estimated from few doses,"RIPK2; compound concentrations: 100 nM and 1000 nM (sheet 'Samples'), CATDS: 0.17287191269560401",177 nM
same,potency estimated from few doses,RIPK3; CATDS: 0.10117998061927,638 nM
same,potency estimated from few doses,YES1; CATDS: 0.46544607401261401,32.3 nM
CS(=O)(=O)Cc1ccc(Nc2nccc(-c3c(-c4cccc(NC(=O)c5c(F)cccc5F)c4)nn4ccccc34)n2)cc1 [GSK323543A],potency estimated from few doses,"ABL2; compound concentrations: 100 nM and 1000 nM (sheet 'Samples'), CATDS: 7.35852808685315E-2",971 nM
same,potency estimated from few doses,HCK; CATDS: 9.4870937315331097E-2,576 nM
same,potency estimated from few doses,LCK; CATDS: 7.3424400867348402E-2,976 nM
same,potency estimated from few doses,RET; CATDS: 0.14439255275757601,289 nM
same,potency estimated from few doses,RIPK3; CATDS: 7.2905332862385097E-2,992 nM
same,potency estimated from few doses,"TNK1; compound concentrations: 100 nM and 1000 nM (sheet 'Samples'), CATDS: 0.144635692896082",288 nM
same,potency estimated from few doses,YES1; CATDS: 0.11796638249333601,395 nM
COc1cc2ncn(-c3cc(OCCCc4ccccc4)c(C(N)=O)s3)c2cc1OC [GSK205189A],potency estimated from few doses,ABL2; [1],956 nM
same,potency estimated from few doses,CLK1,105 nM
same,potency estimated from few doses,CLK4,1340 nM
same,potency estimated from few doses,GAK; [1],663 nM
same,potency estimated from few doses,Q6ZSR9,1480 nM
same,potency estimated from few doses,TNK1; [1],42.3 nM
Fc1cc(Cl)ccc1Nc1ccnc2cc(-c3ccc(CN4CCOCC4)o3)ccc12 [GW560109X],potency estimated from few doses,"ABL1; compound concentrations: 100 nM and 1000 nM (sheet 'Samples'), CATDS: 5.7871370068112001E-2",1200 nM
same,potency estimated from few doses,"ABL2; compound concentrations: 100 nM and 1000 nM (sheet 'Samples'), CATDS: 6.6885266429186699E-2",810 nM
same,potency estimated from few doses,"BCR; compound concentrations: 100 nM and 1000 nM (sheet 'Samples'), CATDS: 0.27388815671753503",66.4 nM
same,potency estimated from few doses,"GAK; compound concentrations: 100 nM and 1000 nM (sheet 'Samples'), CATDS: 5.9630252923923099E-2",1100 nM
same,potency estimated from few doses,HCK; CATDS: 5.4118184617509203E-2,1480 nM
same,potency estimated from few doses,PTK6; CATDS: 6.7887281457167797E-2,780 nM
same,potency estimated from few doses,RET; CATDS: 9.1999760709611106E-2,400 nM
same,potency estimated from few doses,"RIPK2; compound concentrations: 100 nM and 1000 nM (sheet 'Samples'), CATDS: 0.235092034784944",82.6 nM
same,potency estimated from few doses,RIPK3; CATDS: 7.3765709446288102E-2,641 nM
